PubChem BioAssay (NCATS)
“And” between values parts separate entries of the source, which are not always exact repeats. Equal values may be shown once. Inconclusive results are not listed. The source made the active and inactive calls. Calls follow the shape of the dose curve; as a rule, active = well fitted cell-killing curve with a large enough effect; inconclusive = small, poorly fitted or top-dose-only effect, or effect the other way, or another doubt; inactive = no such curve, though single readings can be large or run the other way.
Potency is read from the fitted curve at half-maximal effect.

Test: Identifying Small Molecule Inhibitors of Pancreatic Cancer Stem Cells (Panc1, Adherent) (AID 1259362)
Conditions: Potency: viability; series mostly up to 46.1 µM
From the text: Progenitor-like cancer cells, often referred to as cancer stem cells (CSC), are believed to be the drivers of therapeutic resistance and rapid recurrence. CSCs are postulated to reside in specific niches characterized by low oxygen tension, limited nutrient supply, and high redox load. Selectively targeting CSC, alone or in combination with cytotoxic agents, as a means to produce durable remissions is an appealing concept. Modeling these cells in in vitro setting is an important step in finding new therapies and/or targets. Multiple reports highlight that forcing cells in culture into 3-dimensionaly architectures (spheroids) re-establishes key progenitor-like transcriptional signatures. Pancreatic cancer is among the diseases with the most dismal outlook which is driven, largely, by recurance following front-line therapies. […] In hopes of deriving new insight into the targeting of these pancreatic CSCs we examined three established pancreatic cancer cell lines in cytotoxicity assays versus a collection of approved and investigational drugs. Importantly, we screened these lines as traditional monolayer (2D) and spheroid (3D) formats to gain an appreciation of agents with differential activity.
Multicellular tumor spheroids from Panc1, MiaPaCa-2, and the primary low-passage tissue culture line SB.06 were seeded in stem cell media (SCM) in nonadherent 6-well plates coated with hydrogel (Corning Life Sciences, Chelmsford, Mass) and pancreatic spheres generated for 14 days before screening. Cells were seeded into 1536-well solid-bottom white tissue culture treated Greiner Bio One Plates (789173-F) using a MultiDrop Combi (Thermofisher Scientific) dispenser and a small sterile cassette. One column was media alone to be used as a :"no cells" control. The plates were then covered with sterilized stainless steel gasketed lids from Kalypsys. After allowing cells to attach for 4 hours, 23 nL of test compound or control (negative control DMSO and positive control 9.2 uM Bortezomib-final) were added from a 1536-well polypropylene compound source plate to each well using a 1536 head pin tool from Kalypsys. Cells were then incubated for 48 hours at 37C, 95% relative humidity and 5% CO2. After 48 hours, plates were removed from the incubator and 3 uL of CellTiter-Glo (Promega) was added using an Aurora Flying Reagent Dispenser Bioraptor. Plates were incubated at room temperature for 10 minutes prior to reading the luminescence on the Viewlux (PerkinElmer). The relative luciferase units are used to calculate the percent activity using the activity of DMSO in the cells and no cells columns for normalization of no inhibition and full inhibition respectively.
For C=C1C(=CC=C2CCC[C@]3(C)[C@@H]([C@H](C)C=C[C@H](C)C(C)C)CC[C@@H]23)C[C@@H](O)C[C@@H]1O, the Potency was 26.4 µM (active).
With CC(C)C[C@H](NC(=O)CNC(=O)c1cc(Cl)ccc1Cl)B(O)O the Potency was 0.187 µM (active).
With O=C(Nc1cc(C(F)(F)F)cc(C(F)(F)F)c1)c1cc(Cl)ccc1O the Potency was 0.0332 µM (active).
In the case of C[C@@H](Oc1cc(-n2cnc3ccc(CN4CCN(C)CC4)cc32)sc1C(N)=O)c1ccccc1C(F)(F)F, the Potency is reported as 0.0037 µM (active).
With CCN1CCN(CC(=O)Nc2ccc(-c3cccc4c(=O)cc(N5CCOCC5)oc34)c3sc4ccccc4c23)CC1 the Potency was 23.5 µM (active).
In the case of C=CCn1c(=O)c2cnc(Nc3ccc(N4CCN(C)CC4)cc3)nc2n1-c1cccc(C(C)(C)O)n1, the Potency is reported as 0.59 µM (active).
With Cc1cnc(Nc2ccc(F)cc2Cl)nc1-c1c[nH]c(C(=O)N[C@H](CO)c2cccc(Cl)c2)c1 the Potency was 18.7 µM (active).
With CC(C)c1ccc(Cn2ccc3c4c(N)nc(NC5CC5)nc4ccc32)cc1 the Potency was 0.743 µM (active).
For CC1(C)OC2=C(C(=O)c3ccccc3C2=O)[C@H](NCc2ccccc2)[C@H]1O, the Potency was 3.32 µM (active).
With COCCn1c2c([n+](Cc3cnccn3)c1C)C(=O)c1ccccc1C2=O the Potency was “inactive”.
With Clc1ccc2ncc(-c3cccc(NC4CNC4)n3)n2c1 the Potency was “inactive”.
With Cc1ccc(C(=O)Nc2ccc(CN3CCN(C)CC3)c(C(F)(F)F)c2)cc1C#Cc1cnc2cccnn12 the Potency was 23.5 µM (active).
In the case of O=C(C=Cc1c(C(=O)O)[nH]c2cc(Cl)cc(Cl)c12)Nc1ccccc1, the Potency is reported as “inactive”.
In the case of C1=CCOCc2cc(ccc2OCCN2CCCC2)Nc2nccc(n2)-c2cccc(c2)OCC1, the Potency is reported as 1.87 µM (active).
For CC[C@@H]1C(=O)N(C)c2cnc(Nc3ccc(C(=O)NC4CCN(C)CC4)cc3OC)nc2N1C1CCCC1, the Potency was 0.0093 µM (active).
With Cc1[nH]nc2ccc(-c3cncc(OC[C@@H](N)Cc4ccccc4)c3)cc12 the Potency was 4.69 µM (active).
With CCCCN1CCC(CNC(=O)c2c3n(c4ccccc24)CCCO3)CC1 the Potency was “inactive”.
With Cc1ccc(C(=O)Nc2cccc(C(F)(F)F)c2)cc1-c1ccc2nc(NCCN3CCOCC3)ncc2c1 the Potency was 11.8 µM (active).
For C=CC(=O)Nc1cc2c(Nc3ccc(F)c(Cl)c3)ncnc2cc1C#CC(C)(C)N1CCN(C)CC1, the Potency was 11.8 µM (active).
In the case of CC(=O)OCCN1C(=O)c2c(C)nc3ccc(S(=O)(=O)N4CCOCC4)cc3c2C1=O, the Potency is reported as 10.5 µM (active).
With CCOc1cc2ncc(C#N)c(Nc3ccc(F)c(Cl)c3)c2cc1NC(=O)C=CCN(C)C the Potency was 18.7 µM (active).
In the case of CC(C)[C@H](C(=O)Nc1ccc(C(=O)NO)cc1)c1ccccc1, the Potency is reported as 0.418 µM (active).
With CCC[C@H](NC(=O)C(C#N)=Cc1cccc(Br)n1)c1ccccc1 the Potency was 20.9 µM (active).
With COc1cccc2nc(-c3cccs3)nc(NN3C(=O)C=C(C)C3=O)c12 the Potency was 16.6 µM (active).
With Nc1nccc(Oc2ccc(NC(=O)c3c[nH]cc(-c4ccc(F)cc4)c3=O)cc2F)c1Cl the Potency was “inactive”.
In the case of C=CC(=O)Nc1cccc(Oc2nc(Nc3ccc(N4CCN(C)CC4)cc3OC)ncc2Cl)c1, the Potency is reported as “inactive”.
For N#Cc1c(O)c2c(-c3ccc(-c4ccccc4O)cc3)csc2[nH]c1=O, the Potency was “inactive”.
With CC1=C(CO)C(=O)O[C@@H]([C@@H](C)[C@H]2CC[C@H]3[C@@H]4C[C@H]5O[C@]56[C@@H](O)C=CC(=O)[C@]6(C)[C@@H]4CC[C@]23C)C1 the Potency was 2.96 µM (active).
For COc1cc2ncnc(Nc3ccc(F)c(Cl)c3)c2cc1NC(=O)C=CCN1CCCCC1, the Potency was 23.5 µM (active).
With Cc1[nH]c2ccccc2c1CCNCc1ccc(C=CC(=O)NO)cc1 the Potency was 0.148 µM (active).
For COc1cc(OC2CCN(C)CC2)ccc1Nc1ncc2c(n1)n(C1CCCC1)c(=O)n2C, the Potency was 2.96 µM (active).
For O=C(NCCCNc1nc(Nc2cccc(NC(=O)N3CCCC3)c2)ncc1I)c1cccs1, the Potency was 11.8 µM (active) and 16.6 µM (active).
With CC(=O)SC[C@@H](C)C(=O)N1CCC[C@H]1C(=O)N[C@@H](Cc1ccccc1)C(=O)O the Potency was “inactive”.
In the case of CC(NCc1ccc2c(c1)nc(NC(=O)c1ccc(-c3cn[nH]c3)s1)n2CC(C)(C)O)C(C)(C)C (stereo not given), the Potency is reported as 0.264 µM (active).
With CS(=O)(=O)N1CCN(Cc2cc3nc(-c4cccc5[nH]ncc45)nc(N4CCOCC4)c3s2)CC1 the Potency was 0.59 µM (active).
With CN1CC[C@@H](c2c(O)cc(O)c3c(=O)cc(-c4ccccc4Cl)oc23)[C@@H](O)C1 the Potency was 0.132 µM (active).
With Cc1ccc(-c2ncn(-c3ccc(Nc4nccc(-c5cccc(N6CCOCC6)c5)n4)cc3)n2)cn1 the Potency was 0.0743 µM (active).
With CCN(CC)CCCCNc1ncc2cc(-c3cc(OC)cc(OC)c3)c(NC(=O)NC(C)(C)C)nc2n1 the Potency was “inactive”.
For CN(C)CC=CC(=O)Nc1cc2c(Nc3ccc(F)c(Cl)c3)ncnc2cc1O[C@H]1CCOC1, the Potency was 1.48 µM (active).
With O=C(C=Cc1cccnc1)NCCCCC1CCN(C(=O)c2ccccc2)CC1 the Potency was “inactive”.
